For experiment [1], the target named is T1, Protein deacetylase HDAC6 (Homo sapiens) (UniProt Q9UBN7).
T1 sequence (whole entry): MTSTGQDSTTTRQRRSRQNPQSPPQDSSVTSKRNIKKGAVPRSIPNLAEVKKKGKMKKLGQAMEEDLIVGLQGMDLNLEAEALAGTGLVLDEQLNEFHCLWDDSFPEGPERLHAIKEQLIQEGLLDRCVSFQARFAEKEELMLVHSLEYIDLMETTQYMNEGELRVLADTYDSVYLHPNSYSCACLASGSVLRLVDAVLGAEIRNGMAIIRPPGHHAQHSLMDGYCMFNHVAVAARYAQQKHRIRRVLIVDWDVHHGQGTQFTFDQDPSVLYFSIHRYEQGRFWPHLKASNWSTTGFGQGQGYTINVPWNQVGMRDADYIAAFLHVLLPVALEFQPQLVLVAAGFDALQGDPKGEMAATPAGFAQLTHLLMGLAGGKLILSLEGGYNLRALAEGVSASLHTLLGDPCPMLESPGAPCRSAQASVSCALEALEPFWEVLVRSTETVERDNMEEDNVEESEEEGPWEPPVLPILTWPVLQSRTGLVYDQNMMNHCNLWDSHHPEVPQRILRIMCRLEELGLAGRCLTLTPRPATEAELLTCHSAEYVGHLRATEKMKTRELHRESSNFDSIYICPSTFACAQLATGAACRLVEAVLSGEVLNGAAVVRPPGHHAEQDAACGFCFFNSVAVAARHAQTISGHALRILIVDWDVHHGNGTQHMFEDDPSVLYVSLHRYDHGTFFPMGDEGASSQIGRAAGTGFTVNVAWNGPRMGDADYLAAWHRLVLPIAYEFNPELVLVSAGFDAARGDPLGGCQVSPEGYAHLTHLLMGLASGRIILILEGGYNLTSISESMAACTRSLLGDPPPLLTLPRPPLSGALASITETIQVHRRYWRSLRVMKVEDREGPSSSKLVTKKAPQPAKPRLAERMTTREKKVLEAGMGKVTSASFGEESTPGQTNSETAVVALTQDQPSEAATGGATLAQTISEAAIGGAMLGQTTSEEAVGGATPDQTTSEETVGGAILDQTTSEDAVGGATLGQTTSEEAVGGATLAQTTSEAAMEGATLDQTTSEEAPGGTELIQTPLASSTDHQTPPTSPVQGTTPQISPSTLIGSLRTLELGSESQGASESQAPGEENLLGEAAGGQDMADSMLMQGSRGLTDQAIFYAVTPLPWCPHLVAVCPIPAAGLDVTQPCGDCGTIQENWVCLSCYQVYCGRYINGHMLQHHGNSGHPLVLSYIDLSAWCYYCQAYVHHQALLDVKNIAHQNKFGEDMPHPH
Particulars: at 10 µM.

For experiment [2], the target named is Protein deacetylase HDAC6 (Homo sapiens) (UniProt Q9UBN7). Particulars: at 10 µM. This is another data set of the same source.

Screen size: about 5,600 compounds; about 150 (2.7%) showed an effect of 50% or more. This is one part of a sample in which strong results are shown more often than they occur.

In general, inhibition refers to the change of the read-out against control, counted positive when it falls.

Consider `CN(C)C/C=C/C(=O)Nc1ccc(C(=O)Nc2cccc(Nc3ncc(Cl)c(-c4c[nH]c5ccccc45)n3)c2)cc1`, for which the inhibition in experiment [1] was -4.86%.
On the same count and under the same terms, the figure for `CC(=O)/N=c1/sc(S(N)(=O)=O)nn1C` is 0.67%.
As to `CCCCc1ccc2[nH]c(NC(=O)OC)nc2c1`, the inhibition in experiment [1] is 15.1%.
Take `O=C(Cc1ccc(-c2ccccc2)cc1)Nc1ccccn1`: the inhibition in experiment [1] is 44.2%.
On the same count and under the same terms, under `CCCCNc1ncc2c(-c3ccc(CN4CCN(C)CC4)cc3)cn([C@H]3CC[C@H](O)CC3)c2n1` stands 5.61%; under `COc1cc2ncc(-c3ccccc3)nc2cc1OC`, 97.5%; under `O=c1c2ccccc2oc2ccccc12`, 37.9%.
Still for that read-out and setting: under `CC(C)[C@@H](N)C(=O)O` stands 1.7%; under `CC(C)(C)c1ccc(S(=O)(=O)Nc2ccc(Cl)cc2C(=O)c2cc[n+]([O-])cc2)cc1`, -2.23%; under `COc1cc(/C=C/c2ccc(OC)cc2OC)cc(OC)c1`, 19.4%.
On the same count and under the same terms, under `OC(CN1CCNCC1)Cn1c2ccc(Br)cc2c2cc(Br)ccc21` (centres undefined) stands -4.75%; under `COc1cc(C(C)=O)ccc1O`, 4.49%; under `COc1ccc(-c2coc3cc(O)ccc3c2=O)cc1`, 62.6%.
For the compound `CCCCn1ccc(N2CCC(c3ccccc3)CC2)c(Cl)c1=O`, the inhibition in experiment [1] is 42.8%.
The same measure, in the same setting: the figure for `C=CC(C)(O)CCC=C(C)C` (centres undefined) is 1.97%.
Consider `O=C1Nc2ccccc2/C1=C1/Nc2ccccc2/C1=N\O`, for which, in experiment [1], the inhibition was 36.4%.
For the compound `O=C(/C=C/c1ccc(O)cc1)c1ccc(O)cc1O`, in experiment [1], the inhibition was found to be 99.7%.
On the same count and under the same terms, the figure for `COc1ccc(COc2ccc(Cc3cnc(N)nc3N)cc2OC)cc1` is 58.8%; for `CCCn1c(=O)[nH]c2nc(-c3ccc(S(=O)(=O)O)cc3)[nH]c2c1=O` it is 1.08%.
On the same count and under the same terms, under `O=C(O)CCc1c(C(=O)O)[nH]c2cc(Cl)cc(Cl)c12` stands 4%; under `CC(=O)C1=C(O)C=C2Oc3c(C(C)=O)c(O)c(C)c(O)c3[C@@]2(C)C1=O`, -7.8%; under `O=C(CCCCCCCn1cc(-c2cccnc2)nn1)Nc1ccccc1-c1ccccc1`, -3.08%.
Consider `NS(=O)(=O)C#Cc1ccccc1`, for which the inhibition in experiment [1] was -5.38%.
Still for that read-out and setting: under `O=S(=O)(O)c1ccc2[nH]c(-c3ccccc3)nc2c1` stands 94.7%; under `O=C(Nc1ccc(S(=O)(=O)Nc2nccs2)cc1)C(c1ccccc1)c1ccccc1`, -1.03%; under `CC(C)(C)C(O)/C=C/c1ccc2c(c1)OCO2` (centres undefined), 8.28%.
Same read-out and setting: under `Cc1[nH]c(/C=C2\C(=O)Nc3ccccc32)c(C)c1CCC(=O)O` stands 8.55%.
For `O=C(O)c1cc([N+](=O)[O-])ccc1NCCCc1ccccc1`, the inhibition in experiment [1] amounted to 52.3%.
The same measure, in the same setting: under `Nc1ccc(/N=N/c2ccccc2)c(N)n1` stands 78.3%.
Same read-out and setting: under `CCN(CCNC(=O)Nc1ccccc1Br)c1cccc(C)c1` stands -8.23%.
On the same count and under the same terms, under `CCOC(=O)N1c2ccc(C(F)(F)F)cc2[C@@H](N(Cc2cc(C(F)(F)F)cc(C(F)(F)F)c2)C(=O)OC)C[C@H]1CC` stands -1.4%.
Regarding `O=C1S/C(=C\c2ccc(OCc3cccc(B(O)O)c3)cc2)C(=O)N1Cc1ccc(F)cc1`, the inhibition in experiment [1] was 8.15%.
Same read-out and setting: under `CC(=O)Oc1ccccc1C(=O)Nc1ccccc1` stands 24.1%; under `Clc1cccc(/C=N/C=N/c2cccc(Cl)c2)c1`, 1.42%; under `Nc1nc(N)c2nc(-c3ccccc3)c(N)nc2n1`, 22%.
On the same count and under the same terms, the figure for `Oc1ccc(/C=C/c2cc(O)cc(O)c2)cc1` is 85.4%; for `COc1cc(-n2cnc3cc(-c4ccc(Cl)cc4)sc3c2=O)ccc1OCCN1CCCC1` it is 2.09%; for `Cc1ccc(-c2ncn(-c3ccc(Nc4nccc(-c5cccc(N6CCOCC6)c5)n4)cc3)n2)cn1` it is 14.5%.
On to COLISTIMETHATE SODIUM, CHEMBL1201441, for which, in experiment [2], the inhibition was found to be 0.02%.
For the compound `O=C1c2ccccc2C(=O)C1c1ccccc1`, the inhibition in experiment [1] is 0.29%.
In the case of `O=C(O)CCCCN(CCc1ccccc1OCc1ccc(CCc2ccccc2)cc1)Cc1ccc(C(=O)O)cc1`, in experiment [1], the inhibition is -4%.
The same measure, in the same setting: the figure for `COC(=O)[C@H](NC(=O)c1cc(-c2ccccc2)nc2ccccc12)c1ccccc1` is 0.79%.
Consider `COc1cccc(-c2cc(=O)c3ccccc3o2)c1N`, for which, in experiment [1], the inhibition came out at 90%.
Same read-out and setting: the figure for `Cc1n[nH]c2ccc(-c3cncc(OC[C@@H](N)Cc4ccccc4)c3)cc12` is -5.53%.
On the same count and under the same terms, the figure for `CCC(CC)Nc1nc(C)c(-c2ccc(OC(F)(F)F)cc2OC)nc1OC` is -3.03%.
On the same count and under the same terms, the figure for `Cc1ccc(-c2cn3c4c(sc3n2)CCCC4)cc1` is 95.1%; for `N[C@@H](CCC(=O)O)C(=O)O` it is -3.62%.
As to `O=C(CCCCCCC(=O)NO)NO`, the inhibition in experiment [1] was found to be 96.5%.
Same read-out and setting: under `CCc1nc(C(N)=O)c(Nc2ccc(N3CCC(N4CCN(C)CC4)CC3)c(OC)c2)nc1NC1CCOCC1` stands 0.8%; under `N#C/C(=C\c1cccn1S(=O)(=O)c1cccc([N+](=O)[O-])c1)S(=O)(=O)c1ccc(F)cc1`, 6.35%; under `NC1(C(=O)N[C@@H](CCO)c2ccc(Cl)cc2)CCN(c2nc[nH]c3nccc2-3)CC1`, 5%.
The same measure, in the same setting: the figure for `CC(C)Cc1ccc([C@@H](C)C(=O)NS(C)(=O)=O)cc1` is -2.75%.
Still for that read-out and setting: under `Cc1cccc(C#Cc2ccccc2)n1` stands 94.7%; under `CCOc1ccc(NC(=S)N2CCC(C(O)(c3ccccc3)c3ccccc3)CC2)cc1`, -1.16%; under `Cn1ccc2cc(NC(=O)Nc3cccnc3)ccc21`, 39.6%.
With `O=c1c(O)c(-c2ccc(O)cc2O)oc2cc(O)cc(O)c12`, the inhibition in experiment [1] is 2.84%.
The same measure, in the same setting: under `CC(=O)NC[C@H]1CN(c2ccc(N3CCN(C(=O)CO)CC3)c(F)c2)C(=O)O1` stands -2.46%; under `O=C(O)c1cc(N2N=C(C(F)(F)F)/C(=C/c3ccc(-c4ccccc4)o3)C2=O)ccc1Cl`, -1.26%; under `O=C(Nc1ccc(F)cc1)N1CCc2ccccc2C1c1ccc(C(F)(F)F)cc1` (centres undefined), -5.96%.
On the same count and under the same terms, under `Fc1ccc2c(CCNCc3cccc(OCC(F)(F)C(F)F)c3)c[nH]c2c1` stands 4.2%; under `CC(C)c1ccc(-c2cc(=O)c3ccccc3o2)cc1`, 77.3%; under `O=C(c1ccc2c(c1)OCO2)N1CCCCC1`, -4.9%.
`O=C(/C=C/c1ccc2c(c1)OCO2)N1CCCCC1`: the inhibition in experiment [1] is 67.8%.
`Oc1cccc(-c2c3nc(c(-c4cccc(O)c4)c4ccc([nH]4)c(-c4cccc(O)c4)c4nc(c(-c5cccc(O)c5)c5ccc2[nH]5)CC4)C=C3)c1`: in experiment [1], the inhibition is 2.63%.

The record behind these values is ChEMBL document CHEMBL4808148, “HDAC6 screening dataset using tau-based substrate in an enzymatic assay yields selective inhibitors and activators” (2021).
